Source: publication PMC13494018
Unmarked numbers belong to inactive results. The rule behind the calls is not given here.

B1: d1r8_design_ppi_356_dldesign_0_cycle1_af2pred (protein)
chain: VLEAVSAALSLAEEAAELDPRAGHALLTYANAVWNPATLEKGRKTAREKAKEFKKRAEEEDGERARKAAELLEKAIEEAEKLLKEA
B2: d1r8_design_ppi_401_dldesign_0_cycle1_af2pred (protein)
chain: MEKVEKAKKGLEQATELAKAMVPEKAEEFEKIRKEGVEEAKKAAGDPEKAAEILAKARNEILRNGIKAAMAAAKAAA
B3: d1r8_design_ppi_393_dldesign_0_cycle1_af2pred (protein)
chain: EREELAERLEKAARLLEEGAASDSPGLLAARAWAAANVAPPEWAARLREVSRAALANVEEGRKLAKELAEELRKEAERLRKEL
B4: d1r8_design_ppi_314_dldesign_0_cycle1_af2pred (protein)
chain: ALEEAKKAAEEAKAAAAEARAYFDAAGLTGAGNGFYNNTKKRAEELLKEAEEGSEEEAKKARKELERLKETAEKMLEVAKGVYAAAQA
B5: d1r8_design_ppi_364_dldesign_0_cycle1_af2pred (protein)
chain: ALEEAAREARELADETLAAAKAGTINLEELAARFNEAGRLIREVEALGELAEEVGRYVSRKFNEALTALL
B6: d1r8_design_ppi_534_dldesign_0_cycle1_af2pred (protein)
chain: AAALAAEAAALAQEALANIAEADALAKKADPEIGKIYEEAARHFMRGVSLAQRGDLERAKKEIEEGKKLFEKAKELEKKKKEKE
B7: d1r8_design_ppi_543_dldesign_0_cycle0_af2pred (protein)
chain: AAAQTAHAQAVLDTLIALALRKAAEDPAAARAALESAKLVAEGVKATGDAATGAAAQAKVDAAGAEVAAAAA
B8: d1r8_design_ppi_454_dldesign_0_cycle1_af2pred (protein)
chain: AAEAQARAEKAEKLMREAVELVKADPTPEAVKEAEKLIAEAAKLATGSAEKHAAANAARALRTRGPEAAEVQAKLFVEMIKT
B9: d1r8_design_ppi_373_dldesign_0_cycle1_af2pred (protein)
chain: SEELIKNLLLAASKALAGVESAPEAIKAAEEAAKDPRLKEDAEKAKKLIKAAIKATPEEAAKLLKKAAKLLNDALRKYTS
B10: d1r8_design_ppi_321_dldesign_0_cycle0_af2pred (protein)
chain: SAEENKKRLIAAAEAAFKNFSAEAERLEAEGKKEEAAKVYEQLAELLEQMRESAKATAGEEGAKEIEKLLEEAKKKLEEVK
B11: d1r8_design_ppi_364_dldesign_0_cycle0_af2pred (protein)
chain: DLERAAEEAERLAEETLARAAAGEITLEELAEAHRRIGELIERVAASGELAERVARRASRLMNQALTALA
B12: d1r8_design_ppi_587_dldesign_0_cycle0_af2pred (protein)
chain: SEYRREAEELRERVERIEKRMREAKTAEEAREVLREAQRVAAEAARLAVQAAADGADQEVLDEINEVLSRALEVAREASRKARELE
B13: d1r8_design_ppi_566_dldesign_0_cycle1_af2pred (protein)
chain: MTPEEAREMGERIREAAKRSVEEAVKAIEEAKEKLSPELKPLADRAIELAKRSPEAGANLATTALHIEALS
B14: d1r8_design_ppi_588_dldesign_0_cycle1_af2pred (protein)
chain: AAEDKALAAAMAAEAEKVIAEAAKQTPAEANKLAATFAEKAFALAKEHPGAAAALNAAAFKVLTGAMKAIQAQSA
B15: d1r8_design_ppi_467_dldesign_0_cycle1_af2pred (protein)
chain: AEAEAAVASLVEFVKAILDAAATQDPRLAPAAEEALALMEAGDFDEAARLFLAAGAAAGPAAAALARAAANAMRLAAEAAAAI
B16: d1r8_design_ppi_443_dldesign_0_cycle1_af2pred (protein)
chain: SPAAALLARTAAAIAAQTVREVGPARAAELQALADAATAAAEAGDFTTAGELLEELLRLAAEARAEKAAAERAAAA
B17: d1r8_design_ppi_296_dldesign_0_cycle1_af2pred (protein)
chain: SAAAKAAAEAAKQRVDGLAQMAIASPALLPHMEAMAKRAAAAVAALDPALGAEVEKYAKEQMAKAKAAVAAAAAAA
B18: d1r8_design_ppi_443_dldesign_0_cycle0_af2pred (protein)
chain: SAAAALLARTAAAIVAQTRALVGDAKAAEAQALADAAVAAAKAGDYAKAGALLTELLKLAAEARREKAAAEAAAAA
B19: d1r8_design_ppi_373_dldesign_0_cycle0_af2pred (protein)
chain: DQETTGNLVLAAAKANAGVEEADKAIEAAEKAAKDPKLKEKAEEAKKLIEEAKKATPEEAKKLLKEAAKLVNEALRAYSA

Molecular target: CD276, Q5ZPR3
Sequence (Q5ZPR3 whole entry): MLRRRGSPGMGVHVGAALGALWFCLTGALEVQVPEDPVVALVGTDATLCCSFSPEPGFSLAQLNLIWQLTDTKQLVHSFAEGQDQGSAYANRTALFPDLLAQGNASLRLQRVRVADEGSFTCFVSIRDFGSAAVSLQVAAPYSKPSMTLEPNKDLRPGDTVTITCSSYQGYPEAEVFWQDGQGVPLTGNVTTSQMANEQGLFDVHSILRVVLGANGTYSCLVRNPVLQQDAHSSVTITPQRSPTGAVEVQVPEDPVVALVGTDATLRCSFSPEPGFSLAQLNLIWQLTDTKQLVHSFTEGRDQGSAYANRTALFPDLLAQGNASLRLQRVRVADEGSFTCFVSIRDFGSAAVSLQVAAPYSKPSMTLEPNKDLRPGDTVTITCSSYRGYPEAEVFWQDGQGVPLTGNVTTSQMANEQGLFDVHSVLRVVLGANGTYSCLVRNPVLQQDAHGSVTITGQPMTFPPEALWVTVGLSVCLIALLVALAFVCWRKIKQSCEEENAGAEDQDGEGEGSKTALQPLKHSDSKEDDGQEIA

Binder | binding in a display sort
B1 | not found
B2 | binds (active)
B3 | not found
B4 | not found
B5 | not found
B6 | not found
B7 | not found
B8 | not found
B9 | not found
B10 | not found
B11 | not found
B12 | not found
B13 | not found
B14 | not found
B15 | not found
B16 | not found
B17 | not found
B18 | not found
B19 | not found
